# Source: PubChem BioAssay AID504333 (National Center for Advancing Translational Sciences (NCATS), 2011)
# In all, about 360,000 compounds went through this assay and about 16,000 (4.4%) were called active. Roughly 9% stayed inconclusive and do not appear here. Shown is part of a subset that was picked to be rich in actives. Values without a mark were called inactive. Calls come from the whole dose curve; as a rule, active = well fitted inhibition curve with a large enough effect; inconclusive = small, poorly fitted or top-dose-only effect; inactive = no such curve, though single readings can be large or run the other way.
# Target: Bromodomain adjacent to zinc finger domain protein 2B (Homo sapiens) (UniProt Q9UIF8)
# Sequence (Q9UIF8 whole entry, looked up, the tested form may be a part): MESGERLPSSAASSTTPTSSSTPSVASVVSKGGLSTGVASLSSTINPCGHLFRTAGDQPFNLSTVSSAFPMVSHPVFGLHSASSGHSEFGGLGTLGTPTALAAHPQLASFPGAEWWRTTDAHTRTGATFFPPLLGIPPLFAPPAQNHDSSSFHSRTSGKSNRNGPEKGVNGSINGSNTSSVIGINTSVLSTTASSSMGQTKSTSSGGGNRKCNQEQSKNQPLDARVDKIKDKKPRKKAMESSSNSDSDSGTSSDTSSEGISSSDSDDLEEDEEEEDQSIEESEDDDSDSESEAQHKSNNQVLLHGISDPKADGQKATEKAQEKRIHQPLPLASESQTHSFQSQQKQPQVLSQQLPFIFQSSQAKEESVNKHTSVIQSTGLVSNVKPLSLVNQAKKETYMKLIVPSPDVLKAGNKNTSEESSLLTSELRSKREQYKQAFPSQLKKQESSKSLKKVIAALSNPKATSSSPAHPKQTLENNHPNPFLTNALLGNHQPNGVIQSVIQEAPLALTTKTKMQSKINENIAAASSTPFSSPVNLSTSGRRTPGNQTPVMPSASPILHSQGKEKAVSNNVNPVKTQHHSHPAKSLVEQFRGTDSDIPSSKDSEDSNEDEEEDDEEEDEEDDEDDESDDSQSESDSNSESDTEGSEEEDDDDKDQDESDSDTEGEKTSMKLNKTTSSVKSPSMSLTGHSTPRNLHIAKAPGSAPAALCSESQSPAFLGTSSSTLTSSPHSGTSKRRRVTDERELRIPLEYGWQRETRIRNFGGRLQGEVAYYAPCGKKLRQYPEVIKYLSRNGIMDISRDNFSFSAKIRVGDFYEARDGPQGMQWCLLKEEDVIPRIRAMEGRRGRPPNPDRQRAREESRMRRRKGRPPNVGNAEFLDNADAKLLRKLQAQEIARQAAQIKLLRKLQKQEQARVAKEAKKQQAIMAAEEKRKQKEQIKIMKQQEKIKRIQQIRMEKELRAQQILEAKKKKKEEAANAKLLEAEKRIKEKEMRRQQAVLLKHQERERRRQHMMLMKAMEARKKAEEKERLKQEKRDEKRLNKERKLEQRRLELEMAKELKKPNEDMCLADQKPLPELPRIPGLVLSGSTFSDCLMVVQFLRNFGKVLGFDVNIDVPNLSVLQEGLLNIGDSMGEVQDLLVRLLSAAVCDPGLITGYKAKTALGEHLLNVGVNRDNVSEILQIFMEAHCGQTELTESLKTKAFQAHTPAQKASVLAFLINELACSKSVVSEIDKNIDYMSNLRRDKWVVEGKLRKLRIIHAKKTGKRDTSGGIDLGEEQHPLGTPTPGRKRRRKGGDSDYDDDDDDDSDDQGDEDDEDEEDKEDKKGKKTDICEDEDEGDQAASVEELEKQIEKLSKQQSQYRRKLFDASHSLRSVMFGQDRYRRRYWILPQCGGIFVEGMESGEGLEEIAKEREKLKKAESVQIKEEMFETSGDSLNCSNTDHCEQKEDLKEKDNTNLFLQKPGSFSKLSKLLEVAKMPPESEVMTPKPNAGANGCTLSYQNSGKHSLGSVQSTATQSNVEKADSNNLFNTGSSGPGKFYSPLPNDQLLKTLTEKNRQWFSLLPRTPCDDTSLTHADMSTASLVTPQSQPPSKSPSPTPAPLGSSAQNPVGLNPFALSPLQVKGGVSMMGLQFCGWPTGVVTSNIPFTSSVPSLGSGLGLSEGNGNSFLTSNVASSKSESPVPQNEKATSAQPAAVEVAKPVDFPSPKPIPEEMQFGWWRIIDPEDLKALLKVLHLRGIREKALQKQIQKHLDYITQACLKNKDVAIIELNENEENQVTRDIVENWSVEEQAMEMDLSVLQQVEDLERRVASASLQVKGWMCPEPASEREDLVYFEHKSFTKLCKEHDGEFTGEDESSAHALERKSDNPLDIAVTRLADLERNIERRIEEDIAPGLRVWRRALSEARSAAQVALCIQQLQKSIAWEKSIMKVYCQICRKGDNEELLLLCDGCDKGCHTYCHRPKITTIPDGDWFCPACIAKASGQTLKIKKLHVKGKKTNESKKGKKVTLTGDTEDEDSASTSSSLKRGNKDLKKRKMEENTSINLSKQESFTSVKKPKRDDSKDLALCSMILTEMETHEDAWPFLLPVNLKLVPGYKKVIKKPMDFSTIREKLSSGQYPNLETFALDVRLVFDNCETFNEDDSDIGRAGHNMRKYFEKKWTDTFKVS
# Test: qHTS Assay for Inhibitors of BAZ2B; note: nearly all actives have a fitted effect of over 60% in size
# Conditions: AlphaScreen BAZ2B-H3K14Ac peptide displacement; series mostly up to 114 µM; activity change, negative = inhibition: at the top concentration
# Summary of the method: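 In this displacement format the biotinylated H3(5-23) peptide acetylated at Lys14 serves as ligand at 50 nM, with BAZ2B at 50 nM in PBS pH 7.4 containing 0.01% Tween-20. Donor and acceptor beads are 10 ug/mL final.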
# % is set by controls: 0 for no effect and ±100 for the full control effect; potency is the fitted concentration of half-maximal effect.
SMILES,"activity change, negative = inhibition",Potency
O=C(CSc1ncc(S(=O)(=O)c2ccc(Br)cc2)c(=O)[nH]1)Nc1ccc2c(c1)OCCO2,-25.2%,–
CCOC(=O)c1oc2ccc(S(=O)(=O)n3nc(-c4ccccc4OC)cc3N)cc2c1C,-16%,–
O=C(CC1Oc2ccc(Cl)cc2NC1=O)NCc1ccccc1 (configuration not stated),-8.67%,–
CC(=O)Nc1nc(C)c(-c2csc(Nc3ccc(S(N)(=O)=O)cc3)n2)s1,-12.2%,–
OCCn1c(-c2ccccc2)csc1=Nc1ccccc1,–,11.2 µM (active)
COc1ccc(CCC(=O)NCc2ccc3c(c2)CCN3C(=O)c2ccc(F)cc2)cc1,-1.32%,–
COC(=O)c1ccc(NC(=O)c2cnn(-c3ccc(Cl)cc3)c2C2CCN(C(=O)OC(C)(C)C)CC2)cc1,8.38% [at 57.1 µM],–
COc1ccc2c(c1)C=C(C(=O)NCc1cc(Br)ccc1OC)CO2,-25.9%,–
Cc1ccc(C)n1-c1nnc(N2CCC(C(=O)NCc3ccccc3Cl)CC2)s1,-14.5%,–
CCN(CC)c1ccc(/C=N/NC(=O)c2cnccn2)c(O)c1,-7.91%,–
COc1cc(CN2CCCN(C)CC2)c([N+](=O)[O-])cc1OC,-9.5%,–
Cc1cc(C)cc(NC(=S)NCCc2c[nH]c3ccccc23)c1,–,28.2 µM (active)
COc1ccc(NCc2nnc(SCc3ccccc3)n2-c2ccc(OC)cc2)cc1,–,50.1 µM (active)
CCOCCCNC(=O)c1c(NC(=O)c2nc(SC)ncc2Cl)sc2c1CCCC2,-6%,–
O=C(Cn1c(=O)n(Cc2ccccc2)c(=O)c2sc3ccccc3c21)Nc1ccccc1F,2.08%,–
CC(C)Cc1nnc(NC(=O)CCc2ccccc2)s1,-3.69%,–
CCCNC(=O)C1CCC(Cn2c(=O)c3sccc3n(Cc3ccccc3F)c2=O)CC1 (configuration not stated),-3.32%,–
CCCCn1cc(S(=O)(=O)c2ccc(OCC)cc2)c(=O)c2cc(OC)c(OC)cc21,-34.9%,–
COc1ccc(C(=O)CSc2c(C(C)C)cnc3c2c(=O)n(C)c(=O)n3C)cc1,-7.25%,–
O=[N+]([O-])c1ccc(F)cc1Oc1nc(-c2cccnc2)nc2ccccc12,-16.4%,–
CC(=O)N(C)c1ccc(NC(=O)C(F)(F)F)cc1,0.95%,–
COc1cccc(CNC(=O)Cn2ncn3c(cc4ccccc43)c2=O)c1,2.55%,–
CC(=O)N1CCN(CC(c2ccccc2)c2ccccc2)CC1,-23.7%,–
Cc1ccc(-c2nn3c(=O)cc(CN4CCN(C(=O)Nc5cccc(C(F)(F)F)c5)CC4)nc3s2)cc1,-22.9%,–
Cc1cc(C)cc(OC(C)C(=O)Nc2nc3c(s2)CCCC3)c1 (configuration not stated),-7.96%,–
O=C(COc1ccc(Cl)cc1Cl)N/N=C/c1ccccn1,16.5%,–

SMILES,"activity change, negative = inhibition",Potency
O=C(O)c1c(CNCc2cccc(F)c2)c2ccccc2n1Cc1ccccc1,-0.857%,–
Cc1ccc(NC(=O)c2ccc(CN3CC(=O)N4CCCCC4C3=O)cc2)c(Cl)c1 (configuration not stated),-8.09%,–
Cc1cc(Cl)ccc1OCCCC(=O)NCc1ccccn1,-6.56%,–
Cc1cccc(COc2ccccc2/C=N/Nc2ccc([N+](=O)[O-])cc2)c1,5.05%,–
CCc1ccccc1NC(=O)Cn1c(=O)n(CC2CCC(C(=O)NCCc3ccccc3)CC2)c(=O)c2ccccc21 (configuration not stated),-14.6%,–
COc1ccc(CCNC(=O)c2ccc3c(c2)sc2nc(-c4ccc(C)cc4)cn23)cc1OC,-0.933%,–
CCc1ccccc1NC(=O)Cc1ccc(NC(=O)N2CCCCc3ccccc32)cc1,-22.7%,–
CCCCN1C(=O)/C(=C2/C=CC=CN2C)SC1=S,–,44.7 µM (active)
Cc1ccc(-n2[nH]c(C)c(/C=N/N3C(=O)c4cccc5cccc(c45)C3=O)c2=O)cc1,1.55%,–
Cc1ccc(S(=O)(=O)Oc2ccc(/C=N/NC(=O)c3ccncc3)cc2)cc1,-6.9%,–
Cc1ccc(Oc2c(C(F)(F)F)oc3c(CN4CCCCC4)c(O)ccc3c2=O)cc1,-2.73%,–
COc1cccc(Cn2cnc3c([N+](=O)[O-])c(C)c(C)cc32)c1,-22.6%,–
COc1ccc(N2CCC(CNC(=S)Nc3c(C)cccc3C)C2)cc1 (configuration not stated),–,39.8 µM (active)
COc1ccc(NC(=O)NC(C)c2c(-n3cccc3)sc(C)c2C)cc1OC (configuration not stated),–,35.5 µM (active)
Cc1cc2nc(C)n(CCCNC(=O)Nc3ccccc3)c2cc1C,5.12%,–
CCCC1CCC(=NNC(=S)NCCc2ccccc2)CC1 (configuration not stated),–,10 µM (active)
CC(C)C(=O)Nc1nc2c(s1)CC(C(C)(C)C)CC2 (configuration not stated),1.19%,–
Cc1cccc(Cn2c(CN3CCC(C(=O)NCc4ccccc4Cl)CC3)cc3ccccc32)c1,-15.4%,–
Cc1csc(=NC(=O)c2ccccc2)n1CCO,3.79%,–
C#CC(CCN1CCCCC1)(OC)c1ccccc1 (configuration not stated),-3.06%,–
CCc1nnc(NS(=O)(=O)c2ccc(NC(=S)NC(=O)c3cccs3)cc2)s1,-22.8%,–
CC(=O)N1CCc2cc(Br)cc(S(=O)(=O)CCC(=O)NCCc3ccc(Cl)cc3)c21,0.132%,–
O=C(CSc1nc2c(c(=O)[nH]1)CN(Cc1ccc(F)cc1)CC2)Nc1ccccc1Cl,1.1%,–
CCOC(=O)c1c(C)[nH]c(CCC(=O)NCCCN2CCN(c3cc(C)ccc3C)CC2)c1C,-32.7%,–
Cc1nn2c(=O)cc(COC(=O)c3cccc(NC(=O)COc4ccccc4Cl)c3)nc2s1,-6.08%,–
Cc1ccc(C(=O)O)cc1-c1ccc(/C=C2\SC(=O)N(CC(=O)Nc3ccc4c(c3)OCO4)C2=O)o1,–,11.2 µM (active)

SMILES,"activity change, negative = inhibition",Potency
Cc1nc(N2CCOCC2)c2c(C(=O)NCc3cccc(Cl)c3)c(C)oc2n1,9.33% [at 57.1 µM],–
Cc1cc(F)ccc1NS(=O)(=O)c1ccc(-n2cccn2)cc1,-2.31%,–
CSc1ccccc1NC(=O)CCS(=O)(=O)c1nc(-c2cccs2)cc(C(F)(F)F)n1,1.68%,–
Cc1oc(-c2ccccc2F)nc1CS(=O)CC(=O)NCCN1CCCCC1C (configuration not stated),-22.7%,–
O=[N+]([O-])c1ccc(N/N=C2/CCCCC2c2ccccn2)c([N+](=O)[O-])c1 (configuration not stated),–,31.6 µM (active)
COc1ccc(Cl)cc1NC(=O)CCS(=O)(=O)c1cc2c(cc1C)NC(=O)CO2,-16.3%,–
COc1ccc(OC)c2[nH]c(=O)c(CCNC(=O)C(C)(C)C)cc12,3.16%,–
CCOc1ccc(C(NC(=O)c2cc(OC)c(OC)c(OC)c2)c2cc(Cl)c3cccnc3c2O)cc1 (configuration not stated),4.51%,–
O=C(Nc1ccc(NC(=O)c2ccccc2F)cc1)c1ccccc1F,-19.1%,–
O=C(Cn1c(=O)n(-c2ccc(F)cc2)c(=O)c2sccc21)Nc1cccc(C(F)(F)F)c1,-18.1%,–
COc1cc(NS(=O)(=O)c2ccc3ccccc3c2)c2ncccc2c1,19.5%,–
COc1ccccc1CNC(=O)CCCn1c(=O)c2ccccc2n(CC(=O)Nc2ccc(C)cc2Cl)c1=O,-9.06%,–
CC1CCCCC1NC(=O)CSc1nnc(-c2ccncc2)n1CCCN(C)C (configuration not stated),–,44.7 µM (active)
Cc1ccc(-n2c(SCC(=O)Nc3cccc(F)c3)nc3c(oc4ccccc43)c2=O)cc1C,-4.2%,–
Cc1cccc(-n2cnc(C(=O)NNC(=S)Nc3ccccc3)c2)n1,–,22.4 µM (active)
CCCNC(=S)N1CCC(NC(=O)c2ccc(OC)cc2)CC1,-25.5%,–
Cc1ccccc1Nc1scc(-c2ccc(Br)cc2)[n+]1-c1ccccc1C,–,11.2 µM (active)
O=C(CN1C(=O)C2C3C=CC(C3)C2C1=O)NCCc1ccccc1Cl (configuration not stated),4.62%,–
CCN(CCCNC(=O)c1cc2cc3cc(OC)ccc3nc2s1)c1ccccc1,-27.3%,–
CC(=O)c1c(C)n(S(=O)(=O)c2ccc(Cl)cc2)c2ccc(NS(=O)(=O)c3ccc(Cl)cc3)cc12,-19.7%,–
Cc1cc(=O)n(CC(=O)Nc2cccc([N+](=O)[O-])c2)c(-n2nc(C)cc2C)n1,-21.5%,–
CC(=O)Nc1cccc(/C(C)=N/NC(=O)c2c(-c3ccccc3Cl)noc2C)c1,5.83%,–
COc1ccc(Cl)cc1NC(=O)CCn1c(=O)c2cccn2c2ccccc21,-12.5%,–
O=C(C1CC1)N1CCc2cc(Br)cc(S(=O)(=O)N3CCN(c4ccccc4F)CC3)c21,-3.75%,–
CSC1=N/C(=C\C=C\c2cccs2)C(=O)S1,–,11.2 µM (active)
NC(=O)CSc1nnc(NC(=O)c2ccc3ccccc3c2)s1,5.1%,–

SMILES,"activity change, negative = inhibition",Potency
CC(C)CCN(C(=O)Nc1ccc(Cl)c(Cl)c1)C(C)c1cccs1 (configuration not stated),72%,–
CC1CC(=S)Nc2ccccc2N1Cc1ccccc1 (configuration not stated),–,39.8 µM (active)
CCN1CCN(C(c2ccc(C)cc2)c2c(O)cc(C)n(Cc3ccco3)c2=O)CC1 (configuration not stated),-18.2%,–
O=C(CC(c1cccs1)N1Cc2ccccc2C1=O)Nc1ccc(F)cc1F (configuration not stated),-5.59%,–
COC(=O)c1ccc(NC(=O)c2cc(S(=O)(=O)N3CCC(C)CC3)cn2C)cc1,4.42%,–
CCOc1ccc(CNC(=O)C2CCCN(S(=O)(=O)N(CC)c3ccc(OCC)cc3)C2)cc1 (configuration not stated),-10.5%,–
CC(C)(C)c1ccc(Oc2ccc(N)cc2)cc1,–,39.8 µM (active)
CC1CC(c2ccccc2)n2nc(NC(=O)c3cccs3)nc2N1 (configuration not stated),–,79.4 µM (active)
COCCNc1ncnc2c1c(-c1ccccc1)cn2-c1ccc(C)c(Cl)c1,-8.73%,–
Cc1cc(C)nc(N/N=C/c2c(C)oc3ccccc23)n1,-14.9%,–
COc1cccc(CNC(=O)CCc2nc(-c3ccc(C)cc3)no2)c1,-3.1%,–
Cc1cc(C)c2nc(-c3ccco3)cc(C(=O)O)c2c1,–,39.8 µM (active)
CCOc1ccc(OCC)c(NC(=O)c2c(C)nn(-c3ccccc3)c2-n2cccc2)c1,-14.5%,–
O=C(O)C1CCN(c2ccc([N+](=O)[O-])cc2[N+](=O)[O-])CC1,–,56.2 µM (active)
CCc1ccc(C(=O)CC2(O)C(=O)N(CCc3ccccc3)c3ccc(Br)cc32)cc1 (configuration not stated),-18.3%,–
COc1ccc(C2C(C#N)=C(N)N(c3ncn[nH]3)C3=C2C(=O)CCC3)cc1 (configuration not stated),–,79.4 µM (active)
Cc1ccc(NC(=O)CSc2nnc3[nH]c(=O)cc(C)n23)cc1Cl,1.62%,–
CCOc1ccccc1C(=O)NC1(C(F)(F)F)NC(=O)N(CCc2ccc(OC)c(OC)c2)C1=O (configuration not stated),-25.7%,–
COc1ccc(CNC(=O)COCc2cc(-c3cccs3)on2)cc1OC,-0.39%,–
Cc1ccc(NC(=O)Nc2sc3nc4n(c(=O)c3c2C)CCC(C)CC4)c(Cl)c1 (configuration not stated),18.2%,–
Cc1ccccc1CNC(=O)c1cccc(NC(=O)c2nsc3ccccc23)c1,3.02%,–
Cc1ccc(NC(=O)CSCC(=O)Nc2sccc2C#N)cc1,-2.43%,–
CCc1nn(CC(=O)Nc2cc(C)cc(C)c2)c(=O)c2cc3sccc3n12,-3.37%,–
O=c1cc2nc(-c3ccccc3)nc(SCCOc3ccc(Cl)cc3)n2[nH]1,–,50.1 µM (active)
